{"source": "the supplement of paper PMC9694430", "data": [{"system": "LOC_OS01G10900-cb004", "assay": "thermal shift delta Tm vs DMSO control; higher = stronger stabilization (binding)", "details": "12.5 µM; protein concentration 2 µM", "in_short": "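Heating from 25°C to 95°C at 0.05°C/s, fluorescence was recorded for 19.5 μl wells of 2 μM E. coli-expressed, purified rice kinase domain in 100 mM potassium phosphate pH 7.5, 150 mM NaCl, 10% glycerol and 5 × SYPRO Orange with compound in DMSO. Boltzmann fits gave melting temperatures for this differential scanning fluorimetry assay. The shift reported is the mean of three replicates against the DMSO-only protein.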", "units": {"thermal shift delta Tm": "°C"}, "values": [{"smiles": "O=C(Nc1cccc(C(F)(F)F)c1)c1cccc2cc(Oc3cc(CO)ncn3)ccc12", "thermal shift delta Tm": 0.77}, {"smiles": "CC1(C)C=Cc2c(ccc3c2OC[C@@H](c2ccc(O)cc2O)C3)O1", "note": "[Glabridin]", "thermal shift delta Tm": 2.07}, {"smiles": "COc1ccccc1-c1cc(Nc2cccc(CS(N)(=O)=O)c2)ncn1", "thermal shift delta Tm": -0.11}, {"smiles": "Cc1ccc(C(=O)Nc2ccc(Oc3cc4cnn(C)c4cc3-c3cn[nH]c3)c(F)c2)c(=O)n1-c1ccc(F)cc1", "thermal shift delta Tm": 0.37}, {"smiles": "CCS(=O)(=O)c1cccc(-c2cc(C(=O)NC3CCN(C)CC3)c(C)c3[nH]c4ncc(C)cc4c23)c1", "thermal shift delta Tm": 4.18}, {"smiles": "CCc1cncnc1N1CCN(Cc2nc3ccc(C(F)(F)F)cc3[nH]2)CC1", "thermal shift delta Tm": 0.36}, {"smiles": "Cc1ccc(NC(=O)c2ccc(CN3CCN(C)CC3)cc2)cc1Nc1nccc(-c2cccnc2)n1", "note": "[Imatinib (STI571)]", "thermal shift delta Tm": 1.47}, {"smiles": "CCn1c(=O)c(-c2ccc(Cl)cc2Cl)cc2cnc(Nc3ccc(N4CCNCC4)c(F)c3)nc21", "thermal shift delta Tm": 7.68}, {"smiles": "COc1cc(N2CCN(C)CC2)ccc1Nc1ncc2c(n1)N(C)c1ccccc1C(=O)N2", "thermal shift delta Tm": 1.07}, {"smiles": "CCn1c(-c2nonc2N)nc2cnc(Oc3cccc(NC(=O)c4ccc(OCCN5CCOCC5)cc4)c3)cc21", "thermal shift delta Tm": 1.47}, {"smiles": "O=C1Cc2c([nH]c3ccc(Br)cc23)-c2ccccc2N1", "note": "[Kenpaullone]", "thermal shift delta Tm": 3.23}, {"smiles": "COC(=O)Nc1ccc(-c2nc(N3CCOCC3)c3cnn(C4CCN(C(=O)OC)CC4)c3n2)cc1", "thermal shift delta Tm": 1.9}, {"smiles": "Nc1ncc(-c2ccnc(Nc3ccncc3)n2)c(CC2CC2)n1", "thermal shift delta Tm": 1.79}, {"smiles": "C=CC(=O)Nc1ccc2ncnc(Nc3cccc(Br)c3)c2c1", "thermal shift delta Tm": -0.13}, {"smiles": "COc1nccc(-c2c(-c3ccc(F)cc3)ncn2C2CCC(O)CC2)n1", "note": "(configuration not stated)", "thermal shift delta Tm": -0.06}, {"smiles": "CC(C)Nc1cc(-c2c[nH]c(C(=O)N[C@H](CO)c3cccc(Cl)c3)c2)c(Cl)cn1", "thermal shift delta Tm": 0.37}, {"smiles": "CN1CCN(Cc2ccc(NC(=O)Nc3ccc(Oc4ccnc(N)n4)cc3)cc2C(F)(F)F)CC1", "thermal shift delta Tm": 0.41}, {"smiles": "O=C(NCCO)c1cccc(-c2cc(Nc3ccc(OC(F)(F)F)cc3)ncn2)c1", "thermal shift delta Tm": 0.34}, {"smiles": "CC(C)(O)CNc1ncc(-c2ccnc(Nc3ccnc(Cl)c3)n2)c(CC2CC2)n1", "thermal shift delta Tm": 4.56}, {"smiles": "O=C1NC(=O)C(c2ccccc2[N+](=O)[O-])=C1Nc1ccc(O)c(Cl)c1", "thermal shift delta Tm": 0.16}, {"smiles": "CCOc1cc(N2CCC(O)CC2)ccc1Nc1ncc2c(n1)N(C)c1ccccc1C(=O)N2C", "thermal shift delta Tm": 0.7}, {"smiles": "COc1ccc(-c2ccc3ncc4c(c3c2)n(-c2ccc(N3CCNCC3)c(C(F)(F)F)c2)c(=O)n4C)cn1", "thermal shift delta Tm": 0.97}]}]}
